One may read the AC50 as the midpoint of the concentration-response curve, whichever way the signal moves.

1 molecule from PubChem BioAssay (EPA / NIEHS) can be followed below.

Assay [1] in a line: CCTE_Shafer_MEA_dev_firing_rate_mean: CCTE's Neural Network Formation Assay for Mean Firing Rate, Shafer Lab (AID 2284031). In outline: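 Primary rat cortical neurons on 48-well MEA plates, exposed from plating day 0 with dosing renewed on DIV 5 and 9. Mean well firing rate over active electrodes, recorded days 5, 7, 9, 12, summarised as trapezoidal AUC.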
A short description of assay [2]: CCTE_Shafer_MEA_dev_per_burst_spike_percent: CCTE's Neural Network Formation Assay for Percent of Spikes in a Burst, Shafer Lab (AID 2284032). The method in brief:
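Rat primary cortical neurons on 16-electrode MEA wells, dosed from plating day 0 for 12 days with renewal on DIV 5 and 9; spikes-in-bursts percentage averaged over bursting electrodes, collapsed as AUC across days 5, 7, 9, 12; loss direction versus DMSO.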

A short description of assay [3]: CCTE_Shafer_MEA_dev_active_electrodes_number: CCTE's Neural Network Formation Assay for Number of Active Electrodes, Shafer Lab (AID 2284040; active means hit-call score of the fitted dose curve at least 0.9, where 1 is the maximum). The method in brief:
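Primary rat cortical neurons on 16-electrode MEA wells, exposed from day 0 through day 12 with compound renewed at DIV 5 and 9 feeds. Active electrodes (mean firing ≥5 spikes/min) counted at DIV 5, 7, 9, 12; trapezoidal AUC across days, loss-of-signal versus DMSO.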

Assay [4] in a line: CCTE_Shafer_MEA_dev_burst_rate: CCTE's Neural Network Formation Assay for Burst Rate, Shafer Lab (AID 2284042). The method in brief:
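Cells plated, treated day 0; recorded DIV 5, 7, 9, 12; fed and re-treated DIV 5, 9. Endpoint: bursts per recording time, active-electrode well mean, trapezoidal AUC, fitted in decreasing direction against DMSO baseline.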

Assay [5] in a line: CCTE_Shafer_MEA_dev_bursting_electrodes_number: CCTE's Neural Network Formation Assay for Number of Bursting Electrodes, Shafer Lab (AID 2284043; active means hit-call score of the fitted dose curve at least 0.9, where 1 is the maximum). The method in brief:
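Primary rat cortical neurons were cultured on PEI-coated 48-well MEA plates (16 electrodes/well) and exposed from plating through day 12, with compound renewed at feeds on DIV 5 and 9. Electrodes bursting ≥1 per 2 min were counted on DIV 5, 7, 9, 12; trapezoidal AUC taken.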

A short description of assay [6]: CCTE_Shafer_MEA_dev_per_burst_interspike_interval: CCTE's Neural Network Formation Assay for Burst Interspike Interval, Shafer Lab (AID 2284044).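 Further: mean spike spacing inside bursts as AUC over recordings on days 5 7 9 12.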 The method in brief: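 Spontaneous activity of maturing rat cortical networks is recorded on DIV 5, 7, 9 and 12 under chronic compound exposure beginning at plating. Endpoint: burst interspike interval well-mean, collapsed into trapezoidal AUC and fitted in the negative direction relative to DMSO.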

The nature of assay [7]: CCTE_Shafer_MEA_dev_burst_duration_mean: CCTE's Neural Network Formation Assay for Mean Burst Duration, Shafer Lab (AID 2284045). In outline:
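Primary rat cortical neurons on PEI-coated 16-electrode MEA wells, exposed from plating through day 12 with compound renewed at DIV 5 and 9; spontaneous activity recorded days 5, 7, 9, 12. Well-mean burst duration collapsed as trapezoidal AUC, fitted for loss versus DMSO.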

Assay [8] can be described thus: CCTE_Shafer_MEA_dev_interburst_interval_mean: CCTE's Neural Network Formation Assay for Mean Interburst Interval, Shafer Lab (AID 2284046).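 Further: well-mean interburst interval of bursting electrodes as AUC over four recording days; curve fitted for decrease in interburst interval relative to DMSO.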 The method in brief:
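Developing rat cortical networks on 48-well MEAs receive compound from the day of plating. Burst intervals from each active electrode are averaged per well, and AUC over the recording days is fitted in the negative direction against DMSO.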

Assay [9] can be described thus: CCTE_Shafer_MEA_dev_inter_network_spike_interval_mean: CCTE's Neural Network Formation Assay for Mean Inter-network Spike Interval, Shafer Lab (AID 2284047). The method in brief:
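Rat cortical cultures, 1.5 x 10^5 cells/well on 48-well MEA plates; continuous exposure days 0–12, medium and compound refreshed DIV 5, 9. Mean time between consecutive network-spike peaks; AUC across DIV 5/7/9/12; DMSO baseline, negative fitting direction.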

Assay [10] can be described thus: CCTE_Shafer_MEA_dev_network_spike_number: CCTE's Neural Network Formation Assay for Number of Network Spikes, Shafer Lab (AID 2284048).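 Further: synchronized bursts across electrodes counted on days 5 7 9 12 and integrated as AUC.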 The method in brief:
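Primary rat cortical neurons were seeded at 1.5 x 10^5 cells/well on PEI-coated 16-electrode MEA wells with laminin, exposed from plating day 0, compound renewed at DIV 5 and 9. Network spikes were recorded on days 5, 7, 9, 12 and summarized as trapezoidal AUC versus DMSO.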

Assay [11] can be described thus: CCTE_Shafer_MEA_dev_network_spike_peak: CCTE's Neural Network Formation Assay for Mean Number of Electrodes in Network Spike, Shafer Lab (AID 2284049). In outline: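 Continuous 12-day exposure of rat cortical cultures, starting at plating, on MEA plates. Endpoint: electrodes participating in network-spike peaks, AUC across DIV 5–12, DMSO as negative control.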
Assay [12] can be described thus: CCTE_Shafer_MEA_dev_spike_duration_mean: CCTE's Neural Network Formation Assay for Mean Spike Duration, Shafer Lab (AID 2284051).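 Further: mean network spike duration pooled as area under curve over DIV 5 to 12 recordings.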 The method in brief:
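Readout is the average length of network spikes, clustered firing across electrodes, summed over DIV 5, 7, 9 and 12 as area under the curve. Neurons from rat cortex developed networks on MEA plates under continuous 12-day exposure.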

A short description of assay [13]: CCTE_Shafer_MEA_dev_network_spike_duration_std: CCTE's Neural Network Formation Assay for Standard Deviation of Network Spike Duration, Shafer Lab (AID 2284052).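 Further: area under curve of spike duration SD across recording days 5 to 12; hits are decreases in network spike duration SD versus DMSO vehicle.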 In outline:
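Read-out is the trapezoidal area-under-the-curve across recordings made on days 5, 7, 9 and 12, fitted in the negative direction against DMSO baseline. Neurons were primary rat cortical cells treated from day 0, with treatment renewed at each feed.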

A short description of assay [14]: CCTE_Shafer_MEA_dev_per_network_spike_spike_number_mean: CCTE's Neural Network Formation Assay for Mean Number of Spikes in a Network Spike, Shafer Lab (AID 2284053). In outline:
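Continuous twelve-day exposure of developing rat cortical networks grown over 16 microelectrodes per well; spontaneous firing is captured at four time points, and the per-network-spike spike number is integrated over development by trapezoidal AUC.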

Assay [15] in a line: CCTE_Shafer_MEA_dev_per_network_spike_spike_percent: CCTE's Neural Network Formation Assay for Percent of Spikes in a Network Spike, Shafer Lab (AID 2284054). In outline:
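Primary rat cortical neurons on 16-electrode MEA wells (PEI-coated, laminin at plating), exposed from day 0 with renewal at DIV 5 and 9; spikes within 0.05 s of network-spike peaks over total spikes, AUC across days 5, 7, 9, 12.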

Assay [16] in a line: CCTE_Shafer_MEA_dev_LDH: CCTE's Lactate Dehydrogenase Assay for Cytotoxicity in the Neural Network Formation Assay, Shafer Lab (AID 2284068; active means hit-call score of the fitted dose curve at least 0.9, where 1 is the maximum;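 further: exposure for twelve days from plating with re-dosing on DIV 5 and 9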). The method in brief:
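Cytotoxicity companion to network-formation recordings: rat cortical neurons received compound over 12 days of development, re-dosed at DIV 5 and 9 feeds. Viability was inferred from LDH enzyme activity relative to DMSO.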

The nature of assay [17]: CCTE_Shafer_MEA_dev_AB: CCTE's Alamar Blue Assay for Cytotoxicity in the Neural Network Formation Assay, Shafer Lab (AID 2284083; active means hit-call score of the fitted dose curve at least 0.9, where 1 is the maximum;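 further: resazurin reduction fluorescence as viability of cultured neurons; twelve days of exposure from plating with re-dosing on DIV 5 and 9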). The method in brief:
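Fluorescent resazurin reduction serves as the viability read-out, with DMSO as negative control and baseline. Cells were primary rat cortical neurons grown on MEA plates and dosed from day 0 to day 12, treatment renewed on DIV 5 and 9.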
On the technique in general: Resazurin is reduced to fluorescent resorufin, in cell work by metabolically active cells.

Assay [18] can be described thus: CCTE_Shafer_MEA_dev_correlation_coefficient_mean: CCTE's Neural Network Formation Assay for Mean Correlation Coefficient, Shafer Lab (AID 2284093). The method in brief: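 Read-out: well-mean correlation coefficient of spike trains between electrode pairs, collapsed over four recording days as trapezoidal area-under-the-curve. Developing rat cortical neuron networks grown on MEAs received test chemical continuously from plating.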

Assay [19] in a line: UKN2_HCS_IMR90_neural_migration: University of Konstanz (UKN) Leist Lab Neural Crest Cell Migration Assay in human induced IMR90 Pluripotent Stem Cells (UKN2) (AID 2284204). The note with it: actives raise or lower the signal. The method in brief:
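iPSC-derived IMR90 neural crest cells on PLO/laminin/fibronectin were seeded around silicone stoppers; after stopper removal, migration in N2-S medium with EGF and FGF ran 24 h before 24 h chemical exposure. Calcein-AM/Hoechst high-content imaging; bidirectional fit versus DMSO.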

Assay [20] is described as follows: IUF_NPC1b_proliferation_BrdU_72hr: Leibniz Research Institute for Environmental Medicine (IUF) 72-hour Neural Progenitor Cell Bromodeoxyuridine (BrdU) Proliferation Assay (NPC1b) (AID 2284207). The method in brief:
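hNPC spheres (primary, GW 16-19 fetal cortex), single sphere/well, EGF+FGF medium; 72 h compound, no renewal; BrdU pulse last 16 h; luminescent ELISA; activity vs DMSO baseline; growth-factor withdrawal as positive control.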

Assay [21] in a line: IUF_NPC1a_proliferation_area_72hr: Leibniz Research Institute for Environmental Medicine (IUF) 72-hour Neural Progenitor Cell Proliferation Area Assay (NPC1a) (AID 2284208). In outline: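 Measured in 3D suspension: each well held one primary hNPC sphere grown with EGF and FGF at pH 7.2-7.6. Compound stayed on for 72 h, then area was imaged; spheres lacking growth factors defined reduced proliferation.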

A short description of assay [22]: IUF_NPC1_viability_72hr: Viability Assessment at 72 hours in the Leibniz Research Institute for Environmental Medicine (IUF) Neural Progenitor Cell Proliferation Assay (NPC1) (AID 2284209). In outline: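 Single spheres (0.25-0.35 mm) of human fetal cortex-derived neural progenitor cells were grown in proliferation medium with EGF and FGF at 37C and 5% CO2. They were exposed for 72 h without renewal, and viability was read by alamar blue resorufin fluorescence.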

Inconclusive results are not listed. Active and inactive are the calls of the source. How the source made its calls, unless noted: active means hit-call score of the fitted dose curve at least 0.9, where 1 is the maximum; inactive means score below 0.9.

In the case of `CCc1ccccc1`, the molecule was called inactive in assay [1], in assay [2], in assay [3], in assay [4], in [5] and in assay [6]. Also, the outcome in assay [7], in assay [8], in [9], in [10], in [11] and in assay [12] was inactive. Also, the molecule was classed as inactive in assay [13], in [14], in assay [15], in [18], in [19] and in assay [21]. In assay [22], the outcome was inactive. Moreover, the figures for the concentration at half-maximal activity (AC50) in assay [16], in [17] and in assay [20] were 299 nM (active), 476 nM (active) and 12700 nM (active), respectively.
